Measured values published in PubChem BioAssay (NCI).
The panel holds about 83,000 compounds, 20% with a hit somewhere; the sample as a whole holds those more often.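 Growth was measured after 48 h exposure to one concentration of compound in 96-well plates. Values under 10 count as active.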 Unmarked numbers belong to inactive results. Calls of active or inactive are those of the source.

Tested on: HL-60(TB) leukemia
Test: NCI-60 one-dose screen, 48 h (100 = growth as untreated, 0 = no growth, -100 = all killed)
Settings: 10 µM unless noted

Structure (SMILES)	growth
Clc1ccc2c(NC3CCC(NC4CCCCC4)CC3)ccnc2c1 (centres undefined)	67.3%
CCOC(=O)CC1CSC(c2cccc(Cl)c2)=N1 (centres undefined)	98.8%
CCCCCCCCCCCCNC(=O)[C@H]1CSC(c2cc3ccccc3s2)N1 (some centres undefined)	-33.3% (active)
Brc1cccc(-c2cc(-c3ccc4nccnc4c3)[nH]n2)c1	14.9% [25 µM]
O=C(CCc1nnc2sc(-c3ccccc3)nn12)c1nc2ccccc2[nH]1	105%
CC1=NN(c2ccccc2)C(=O)C1C(=O)c1ccccc1 (centres undefined)	68.5%
COc1cccc2c1c1nc3cc(C)c(C)cc3nc1n2CCN(C)C	15.3%
COc1ccc(C2=NN(C(=O)c3cc(-c4ccc(C)cc4)nc4ccccc34)C(c3cc(-c4ccccc4)nn3-c3ccccc3)C2)cc1 (centres undefined)	90.6%
Cc1ccc(C2Oc3ccccc3C3CC(c4cccs4)=NN32)cc1 (centres undefined)	97.4%
C=C1C(=O)O[C@H]2[C@H]1CC/C(COC(=O)NCc1ccc(Cn3c(=O)sn(-c4ccc(Cl)cc4)c3=O)cc1)=C\CC[C@@]1(C)O[C@@H]21	-11.4% (active)
COc1ccc(CN2c3ccccc3Sc3ccccc32)c(C(F)(F)F)c1	23.7%
CCN1CCN(c2cc(-c3cn[nH]c3-c3cc(C)cc(OC)c3)nc(-c3cccnc3)n2)CC1	64.9%
CC(/C=N/NC(=O)c1cc(-c2ccco2)[nH]n1)=C\c1ccccc1	99%
C=C(C)[C@@H]1CC[C@]2(COC(=O)c3ccccc3C(=O)O)CC[C@]3(C)[C@H](CC[C@@H]4[C@@]5(C)CC[C@H](OC(=O)c6ccccc6C(=O)O)C(C)(C)[C@@H]5CC[C@]43C)[C@@H]12	37.8% [100 µM]
COc1cc2c3c(cccc3c1)C(=O)N(CCN1CCCC1)C2=O	26%
C=CC(=O)Nc1cc2c(Nc3ccc(F)c(Cl)c3)ncnc2cc1OCCCN1CCOCC1	-26.7% (active)
COc1ccc2c(c1)C(CC(=O)NN)CCC2 (centres undefined)	113%
CCCN1C(=O)CSC1=Nc1ccc2cc3ccc(N=C4SCC(=O)N4CCC)cc3nc2c1	8.32% (active)
COc1cc(NC(=O)c2sc3nc4c(cc3c2N)C(O)CCC4)cc(OC)c1 (centres undefined)	73.2%
Clc1ccc(-c2nnc(-c3cccc4ccccc34)o2)cc1	112%

Structure (SMILES)	growth
CCOC(=O)C1CCc2c(ccc3ccccc23)N1CCC#N (centres undefined)	110%
Cc1ccc(-c2nc3nc(-c4ccc(F)cc4)nc(N4CCCNCC4)c3o2)cc1	-70.3% (active)
Clc1ccc(Nc2ccnc(NCCNc3ccnc4cc(Cl)ccc34)n2)cc1	-71% (active)
O=C1CC(c2cccc(F)c2)c2c(n[nH]c2-c2ccc(Cl)cc2)N1 (centres undefined)	97.3%
CCN(CC)c1ccc(/C=N/NC(=O)CSc2nc3ccccc3c(=O)n2Cc2ccc(S(N)(=O)=O)cc2)c(O)c1	-19.7% (active)
NC(=O)c1cc(Cl)ccc1NC(=O)COc1ccccc1	-0.779% (active)
O=C1C=CC(=O)N1C1CCCCCCCCCCC1	-9.95% (active)
CCOC(=O)CSc1c(-c2ccccc2)c2cc(Cl)ccc2[nH]c1=O	84.7%
O=C(Nc1ccc(I)cc1)c1cc([N+](=O)[O-])ccc1O	20.6%
O=C(Nc1cccc(-n2cc(-c3ccncc3)c(-c3cc(O)cc(Cl)c3)n2)c1)c1cc(C(F)(F)F)cc(C(F)(F)F)c1	21.4%
C1=C\CCCCN2CC[C@H]3[C@H](CCCC/C=C\CCCN4C[C@@H](CCCCC/1)C[C@@H]3C4)C2	-35.5% (active)
CN(C)c1ccc(/C=C/C(=O)c2ccc(NC(N)=O)cc2)cc1	87.3%
OCC(O)C(O)C(O)C(/C=N/Nc1ccccc1)=N/Nc1ccccc1 (centres undefined)	98.6%
OC(c1cc(C23CC4CC(CC(C4)C2)C3)nc2c(Cl)cc(Cl)cc12)C1CCCCN1 (centres undefined)	-47.7% (active)
COC(=O)c1cc2oc(/C=C3/SC(=S)N(N)C3=O)cc2n1Cc1ccccc1	53.7%
CCN1CCC(CCOC)(CN2c3ccccc3Sc3ccc(Cl)cc32)C1 (centres undefined)	58.5%
CCCCOc1nc2ccc(Cl)cc2cc1/C=C/C(=O)/C=C/c1ccc(Cl)cc1	61.2%
Oc1ccccc1N=Cc1ccccc1	84.2%
Nc1ccc2c(c1)C1(CCC2)NC(=O)NC1=O (centres undefined)	93.1%
